RE007 growth inh: less growth of the S. pombe RE007 Vpr strain; 360,000 tested, 0.21% active; AID 651644; Potency, µM (series often up to 92.2 µM), for the others: at the top dose activity change, negative = less growth, most hits filed as inhibitors; S. pombe RE007 Vpr strain, BacTiter-Glo ATP luminescence, 24 h; active = well fitted falling curve with a large enough effect; inconclusive = small, poorly fitted or top-dose-only effect; inactive = no such curve, though single readings can be large or run the other way; also: % is scaled to controls: 0 for no effect and ±100 for the full control effect; nearly all actives have a fitted effect of over 50% in size
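Fission yeast strain RE007, carrying one chromosomally integrated HIV-1 vpr copy, was seeded at OD 0.01 in PMG+AL medium with 23 nL pinned compound. After 24 h at 30 °C and 99% humidity, viability was read by BacTiter-Glo luminescence.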
SARS PLP yeast: inhibitors of SARS-CoV papain-like protease in yeast | 330,000 tested, 0.19% active | AID 485353 | S. cerevisiae expressing SARS-CoV PLpro, growth rescue | Potency, µM (series often up to 32.9 µM), inactives show top-dose activity, positive = growth rescue, hits mostly activators; calls by dose curve; also: 0% is about no effect; nearly all actives have a fitted effect of over 55% in size
NS1 function inh: influenza NS1 inhibition; Potency, µM (top dose mostly 46.1 µM), without a hit: top-dose activity, positive = more growth; 270,000 tested, 0.4% active; AID 2326; calls by dose curve; also: actives are rising curves; nearly all actives have a fitted effect of over 50% in size
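Compounds were scored for reversing the slow growth caused by influenza A NS1 in S. cerevisiae, measured by optical density at 600 nm. Assay medium contained 2% galactose at pH 6.0; NS1-free yeast of the same strain were the positive control.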
Pf growth 96h: P. falciparum growth inhibition at 96 hour, primary screen for plastid delayed-death inhibitors. P. falciparum luciferase reporter growth, 96 h. Potency, µM (series often up to 28.7 µM), inactives show top-dose activity change, negative = inhibition, actives largely listed as inhibitors. 320,000 tested, 6.9% active. AID 504834; also: % is scaled to controls: 0 for no effect and ±100 for the full control effect
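Two parasite generations (96 h, 37 C, 5% CO2) of compound exposure in infected erythrocytes (0.05% parasitemia, 2% hematocrit). Luciferase-reporter P. falciparum; decreased luminescence indicates inhibited growth, aimed at apicoplast-acting delayed death.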
Pf growth 48h: inhibits P. falciparum growth in the first generation, 48 h; P. falciparum luciferase growth in erythrocytes, 48 h; Potency, µM (highest dose often 28.7 µM), without a hit: top-dose activity change, negative = inhibition, actives largely listed as inhibitors; 310,000 tested, 5.9% active; AID 504832; also: % is scaled to controls: 0 for no effect and ±100 for the full control effect
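Read-out is firefly luciferase luminescence from an integrated reporter in P. falciparum, so falling signal marks reduced parasite growth. Infected erythrocytes were at 2% hematocrit and 0.1% parasitemia (final) in Albumax-supplemented RPMI 1640.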
Active calls of the source: *; ? = inconclusive; nt = no result shown; [ ] = remark or other dose. Hits are enriched below; roughly 9.5% of the tested compounds scored in any of these assays. Unless noted, calls follow the shape of the dose curve; as a rule, active = well fitted inhibition curve with a large enough effect; inconclusive = small, poorly fitted or top-dose-only effect, or another doubt; inactive = no such curve, though single readings can be large or run the other way. Potency is read from the fitted curve at half-maximal effect.

SMILES	RE007 growth inh	SARS PLP yeast	NS1 function inh	Pf growth 96h	Pf growth 48h
CCNC(=O)NC(=O)C(C)OC(=O)c1cccn1C (stereo unspecified)	15.1%	0.1%	nt	79.1%	10.4µM*
Cc1ccccc1Cn1c(=N)n(CC(=O)c2ccco2)c2ccccc21	10.1%	5.9%	?	14.7µM*	?
Cc1ccc(C)c(N2CCN(S(=O)(=O)c3ccc4c(c3)CCC(=O)N4)CC2)c1	nt	-5.1%	-42.9%	0.0%	41.2%
CCN1CCN(C(=O)COc2ccc3c(c2)C(=O)CC2(CCN(C(C)=O)CC2)O3)CC1	-10.9%	10.3%	2.9%	8.28µM*	nt
CCOC(=O)N1CCN(C(=O)CN(C2CCCCC2)S(=O)(=O)c2ccc(C)cc2)CC1	-2.1%	-0.7%	-41.9%	-3.9%	10.4µM*
Cc1ccccc1NC(=O)c1cccc(C(=O)Nc2ccccc2C)c1	-0.2%	nt	nt	nt	nt
O=C(NCC(=O)N1CCN(c2ccccc2F)CC1)c1ccc(Br)o1	-5.4%	-4.2%	nt	-1.6%	-2.5%
CC(C)N(Cc1ccccc1)C(=O)C1CCCN(c2ncnc3c2nc2n3CCCCC2)C1 (stereo unspecified)	-0.8%	-2.7%	-41.1%	-4.8%	?
COc1ccc(OC)c(N2Cc3ccccc3C2)c1	-10.0%	10.0%	?	11.7µM*	5.86µM*
COc1ccc(-n2c(SCC(=O)NCC3CCCO3)nc3c(c2=O)SCC3)cc1 (stereo unspecified)	0.4%	-1.5%	5.6%	16.5%	8.6%
CNc1nnc(-c2cc3ccccc3oc2=O)s1	-13.0%	-7.6%	-18.8%	-1.3%	44.7%
CCOC(=O)C1C(=O)CC(C)(O)C(C(=O)OCC)C1c1cccc(OC(F)(F)C(F)F)c1 (stereo unspecified)	1.0%	0.0%	?	?	10.4µM*
CCOC(=O)N1CCN(C(=O)c2ccc(Cn3c(=S)[nH]c4cc5c(cc4c3=O)OCO5)cc2)CC1	3.4%	12.9%	-91.5%	?	13.1µM*
CCc1cc(=O)oc2c3c(cc(OCC(=O)NCCCC(=O)O)c12)OC(C)(C)CC3	4.9%	-1.6%	-0.5%	?	?
COc1ccc(CCNC(=O)CN(c2cc(OC)ccc2OC)S(=O)(=O)c2ccccc2)cc1	5.5%	6.2%	-39.5%	8.8%	9.28µM*
CCOc1ccc(-c2nnc(SCC(=O)NC3CC3)o2)cc1	6.4%	1.2%[6.58 µM]	nt	?	?
COc1ccc(CN2CCN(C(=O)c3ccc(S(=O)(=O)N4CCCCCC4)cc3)CC2)cc1	-1.7%	0.3%	nt	?	10.4µM*
O=C(NCCCN1CCOCC1)C(=O)c1c[nH]c2ccccc12	-9.9%	11.7%	7.7%	-11.4%	2.1%
COC(=O)c1cn(NC(=O)c2cc(OC)c(OC)c(OC)c2)c(=O)c2ccccc12	13.4%	-1.5%	-6.0%	3.29µM*	3.7%
O=S(=O)(c1ccc2ccccc2c1)N(CC(O)COCc1ccco1)c1ccccc1 (stereo unspecified)	-2.6%	nt	-6.8%	-17.2%	-19.1%
O=C(Cc1ccc(Cl)cc1)NCCCn1ccnc1	-5.9%	-1.2%	11.3%	?	?
N#Cc1ccc(OCC(=O)Nc2cccc(S(=O)(=O)NC3=NCCCCC3)c2)cc1	-9.9%	-5.1%	nt	-1.1%	48.2%
COc1ccc(-c2cc3nc(-c4ccccc4)cc(N4CCC5(CC4)OCCO5)n3n2)cc1	2.2%	-10.7%	-2.2%	50.3%	nt
Cc1cccc(N2CCN(C(=O)CCC(=O)N3CCOc4ccc(Cl)cc43)CC2C)c1 (stereo unspecified)	-0.1%	-5.9%	-50.1%	9.28µM*	-6.2%
O=C1COc2ccc(S(=O)(=O)N3CCN(c4ccccc4F)CC3)cc2N1	2.7%	-0.9%	2.2%	68.6%	-17.1%
SMILES	RE007 growth inh	SARS PLP yeast	NS1 function inh	Pf growth 96h	Pf growth 48h
COc1cccc(-c2nn(-c3ccc(C)cc3)cc2C(=O)N2CCc3cc(OC)c(OC)cc3C2)c1	7.6%	-20.2%	nt	?	9.28µM*
C=C(C)COc1ccc(-c2[nH]ncc2-c2ccccc2)c(O)c1	?	-20.1%	-148.1%	?	10.4µM*
Cc1noc(NC(=O)Nc2ccccc2F)c1C#N	nt	nt	-10.8%	nt	nt
O=C(COC(=O)C1CCCO1)Nc1cccc(C(F)(F)F)c1 (stereo unspecified)	9.9%	-0.6%	-8.4%	7.38µM*	1.8%
COc1ccc(NS(=O)(=O)c2cc(NC(=O)/C=C/c3cccs3)ccc2N2CCOCC2)cc1	-2.4%	6.7%	6.4%	7.38µM*	?
O=C(c1ccc2c(c1)OCO2)C1CCCN(Cc2ccccn2)C1 (stereo unspecified)	-2.6%	0.5%	2.5%	17.8%	?

Screening data deposited in PubChem BioAssay by National Center for Advancing Translational Sciences (NCATS).
